Compound activity: PubChem, several laboratories
HTR5A inv ag: counter-screen for OPRM1-OPRD1 inverse agonists: human HTR5A inverse agonism | P47898 | HTR5A cell line, luminescence | inhibition, % at 9.3 µM | 0.083% of 340,000 active; in the data active = inhibition mostly above about 23%, no sharp cut-off; inactive = mostly below about 18%
Target sequence (P47898 whole entry, looked up): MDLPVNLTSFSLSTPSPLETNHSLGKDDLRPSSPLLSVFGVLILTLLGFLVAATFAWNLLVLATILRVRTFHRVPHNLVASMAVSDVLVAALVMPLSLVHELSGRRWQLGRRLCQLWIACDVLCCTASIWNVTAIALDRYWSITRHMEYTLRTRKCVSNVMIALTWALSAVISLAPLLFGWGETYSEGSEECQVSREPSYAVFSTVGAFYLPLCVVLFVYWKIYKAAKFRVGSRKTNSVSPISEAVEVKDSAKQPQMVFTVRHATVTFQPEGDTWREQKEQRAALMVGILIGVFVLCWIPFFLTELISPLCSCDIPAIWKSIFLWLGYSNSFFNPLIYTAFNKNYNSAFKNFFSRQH
HTR5A ag ctr: counter-screen for OPRM1-OPRD1 agonists: human HTR5A agonism. P47898. activation, % at 9.3 µM. HTR5A agonist assay, luminescence, cell-based. AID 504692. 0.61% of 340,000 active; in the data active = activation mostly above about 9.5%, no sharp cut-off; inactive = mostly below about 7.6%
MOR-DOR ag-1: agonists of human mu-delta opioid receptor heterodimerization; P35372+P41143; cells, OPRM1-OPRD1 heterodimerization, luminescence; activation, % at 9.3 µM; 0.3% of 340,000 active
OPRM1-OPRD1 inv: mu-delta opioid heterodimer inverse agonism; cell-based MOR-DOR heterodimer luminescence; inhibition, % at 9.3 µM; 0.21% of 340,000 active; AID 504357; in the data active = inhibition above about 22%, passing the limit was not always enough
Bfl-1 A1 inh: inhibitors of the anti-apoptotic protein A1, read as caspase activation; MEF A1-2A-BIM cells, Caspase-Glo 3/7 luminescence, 3 h; percent of clofoctol response, vehicle zero; caspase activation, % (test concentration not listed); 0.066% of 330,000 active; AID 2462;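 active = over half of replicate activation scores above 10%, or exactly half above 10 with the replicate mean above 10; inconclusive = replicate mean below 10 yet half the replicates above 10; inactive = over half of replicates below 10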
MOR-DOR ag-2: opioid heterodimer agonism, HTR5A counter-screen. U2OS counter-screen cells, complementation luminescence, 3 h. activation, % at 9.3 µM. AID 504913. 13% of 800 active. shares compounds with HTR5A ag ctr
HTR5A ag conf: HTR5A (human) agonism, confirmation; shares compounds with HTR5A ag ctr; AID 504915; 17% of 800 active; HTR5A agonist cell assay, luminescence; activation, % at 9.3 µM; in the data active = activation above about 17%
Of the large screens only hits and unclear results are named; the others gave an inactive call (follow-up assays come after a bar, where shown); ! = not active in a repeat. The list is not random: actives were taken first. Their share in the collection is about 1.1%. Rule as the data show it, unless noted: active = activation above about 18%; inactive = the rest.

CCC(CC)=N/N=C/c1c(O)n(CC)c2cc(C3=NNC(=O)CC3)ccc12	none
CC(C)(C)C(=O)Nc1ccc(-c2cc3cc(Cl)ccc3o2)cc1	none
CC(=O)N(c1ccccc1)C1CCCC1	none
O=C(NCCc1c[nH]c2ccccc12)C(=O)NCC(c1cccnc1)N1CCN(c2ccccc2)CC1 (centres undefined)	HTR5A ag ctr 22.8 | MOR-DOR ag-2 inactive | HTR5A ag conf 40.3
CCCc1noc2c1C(c1cc(Br)ccc1F)C(C#N)=C(N)N2 (centres undefined)	none
O=C(NC1CCCCC1)c1cc2ccccc2cc1O	HTR5A ag ctr 17.3 | MOR-DOR ag-2 inactive | HTR5A ag conf inactive
COc1ccc2c(c1)/C(=N/OC(=O)c1cccs1)CCC2	HTR5A ag ctr 21.6 | MOR-DOR ag-2 inactive | HTR5A ag conf 31.2
CCC1CCCCN1CC(=O)c1c(C)[nH]c2ccc(OC)cc12 (centres undefined)	none
COc1ccc2cc(CCNC(=O)c3ccc(S(=O)(=O)N4CCOCC4)cc3)c(=O)[nH]c2c1	none
O=C(NCCc1c[nH]c2ccccc12)C1CCN(c2nnc(N3CCCC3=O)s2)CC1	HTR5A ag ctr 41.9 | MOR-DOR ag-2 inactive | HTR5A ag conf 46.6
NC[C@@]12CCCC1C1CCC2C1 (some centres undefined)	none (no result: HTR5A inv ag, HTR5A ag ctr, MOR-DOR ag-1, OPRM1-OPRD1 inv)
CCOC(=O)c1coc(CNC(=O)c2c(C)oc3c2CCCC3)c1	none
COc1ccc(OC)c(NC(=S)N(CCc2c(C)[nH]c3ccccc23)Cc2cccs2)c1	none
COc1ccc(NS(=O)(=O)c2cccc(C(=O)NC3CCN(Cc4ccccc4)CC3)c2)cc1	none
Cc1ccc(-c2nnc3cccc(Cl)n23)cc1	none
Brc1ccc(-c2csc(-c3c[nH]c4ccccc34)n2)cc1	none
COCCNC(=O)C(c1ccc(C)cc1)N(Cc1ccccc1)C(=O)CCC(=O)Nc1ccccn1 (centres undefined)	none
CC(=O)OCCCNc1cc(Sc2nc3ccccc3s2)c2nonc2c1[N+](=O)[O-]	Bfl-1 A1 inh inconclusive
C/C(=N\NS(=O)(=O)c1ccc(C)c([N+](=O)[O-])c1)c1cc2ccccc2o1	HTR5A ag ctr 27.1 | MOR-DOR ag-2 18.9 | HTR5A ag conf inactive
Cc1cc(/C=C(\C#N)C(=O)NCCc2c[nH]c3ccccc23)c(C)n1C	HTR5A ag ctr 66.2 | MOR-DOR ag-2 inactive | HTR5A ag conf inactive
CC1CC(C)CN(CC(=O)N2CCCc3c2c(=O)oc2ccc(OCc4ccccc4)cc32)C1 (centres undefined)	none
Cc1ccc(CN2C(=O)C(CC(C)C)Nc3ncnc(N4CCN(c5ccccc5)CC4)c32)cc1 (centres undefined)	none
CCC(C)(C)c1ccc(OCCCC[n+]2cccc(C)c2C)c(C(C)(C)CC)c1	HTR5A ag ctr 21.0 | MOR-DOR ag-2 inactive | HTR5A ag conf inactive
Cc1ccc(O)c(C(=O)/C=C/c2ccc3c(c2)OCCO3)c1	HTR5A ag ctr 16.0 | MOR-DOR ag-2 inactive | HTR5A ag conf inactive
N=C1S/C(=C\c2ccc(O)cc2)C(=O)N1c1ccc(F)cc1	HTR5A ag ctr 15.2 | MOR-DOR ag-2 inactive | HTR5A ag conf inactive
O=C(O)C1CCCCC1C(=O)NCCc1c[nH]c2ccccc12 (centres undefined)	HTR5A ag ctr 44.8 | MOR-DOR ag-2 inactive | HTR5A ag conf inactive
Cc1ccc(C(=O)N/C(=C\c2cccs2)C(=O)NCCc2c[nH]c3ccccc23)cc1	HTR5A ag ctr 15.2 | MOR-DOR ag-2 19.9 | HTR5A ag conf inactive
O=C(CNc1ccccc1Cl)N/N=C1\CCCc2ccccc21	HTR5A ag ctr 20.8 | MOR-DOR ag-2 20.1 | HTR5A ag conf 36.0
c1ccc2c(-c3csc(-c4ccncc4)n3)c[nH]c2c1	HTR5A ag ctr 20.5 | MOR-DOR ag-2 inactive | HTR5A ag conf inactive
COc1ccc(C(=O)Nc2cccnc2)cc1S(=O)(=O)N1CCOCC1	HTR5A ag ctr 15.7 | MOR-DOR ag-2 inactive | HTR5A ag conf inactive
COc1cc(N/C(N)=N/c2nc(C)cc(C)n2)cc(OC)c1	none
Cc1cc(NS(=O)(=O)c2c(C)[nH]c(=O)[nH]c2=O)ccc1Br	none
CCNc1nc(N)c(C(=O)c2ccc(Cl)s2)s1	none
CCOC(=O)CN1C(=O)N[C@@H](c2ccccc2)[C@H](C(C)=O)[C@H]1C	none
O=C(COc1cccc2ccccc12)Nc1ccc(Cl)cc1C(=O)O	HTR5A ag ctr 44.9 | MOR-DOR ag-2 inactive | HTR5A ag conf 46.0
Cc1n[nH]c(=O)c2c(NC(=O)COC(=O)Cc3ccc(Cl)cc3Cl)oc(C)c12	none
O=C(Nc1ccc(-n2cc(Cl)cn2)cc1)c1ccncc1	HTR5A ag ctr 14.4, Bfl-1 A1 inh inconclusive | MOR-DOR ag-2 18.1 | HTR5A ag conf inactive
Cc1ccc(C)c(NC(=O)COc2coc(CN3CCc4ccccc43)cc2=O)c1	HTR5A ag ctr 16.1 | MOR-DOR ag-2 inactive | HTR5A ag conf inactive
Cc1oc(-c2ccc(Cl)cc2)nc1CN1CCC(C(=O)N2CCN(Cc3ccccc3)CC2)CC1	HTR5A ag ctr 15.5 | MOR-DOR ag-2 inactive | HTR5A ag conf inactive
CCN(CC)CCNC(=O)c1ccc(NC(=O)COc2ccc3c(c2)CCC3)cc1	HTR5A ag ctr 17.0 | MOR-DOR ag-2 inactive | HTR5A ag conf inactive
Cc1ccccc1N1CCN(C2CCCN(C(=O)c3cnsn3)C2)CC1 (centres undefined)	none
Cc1cc(C)cc(Nc2nc(-c3ccc(S(=O)(=O)N4CCCC4)cc3)cs2)c1	none
CCc1cc[n+](-c2nc3ccccc3nc2C(=C=[N-])C#N)cc1	HTR5A ag ctr 15.8 | MOR-DOR ag-2 inactive | HTR5A ag conf inactive
O=C(CCl)N1N=C(c2ccco2)CC1c1cccs1 (centres undefined)	none
CC1CCN(C(=O)COC(=O)CCCN2C(=O)c3cccc4cccc(c34)C2=O)CC1	none
COc1ccc(/C=N/NC(=O)c2ccc(COc3ccccc3Cl)o2)c(OC)c1C	HTR5A ag ctr 21.9 | MOR-DOR ag-2 inactive | HTR5A ag conf inactive
COc1cccc(NC(=O)COC(=O)c2c(NC(C)=O)sc(C)c2C)c1	none
CNc1oc(Cc2ccccc2)nc1S(=O)(=O)c1ccc(Cl)cc1	none
Cc1ccc(S(=O)(=O)Oc2ccc(N3C(=O)C4C5CCC(C5)C4C3=O)cc2)cc1 (centres undefined)	none
Cc1ccc(OCCn2c(C)c(/C=N/n3cnnc3)c3ccccc32)cc1	HTR5A ag ctr 20.9 | MOR-DOR ag-2 inactive | HTR5A ag conf inactive
C=CCN=C(NC#N)SCC(=O)NC(C)(C)C	HTR5A ag ctr 17.1 | MOR-DOR ag-2 20.0 | HTR5A ag conf inactive
Cn1c(SCc2ccccc2)nnc1-c1ccc(O)cc1	none
COc1ccc(OC)c(NC(=S)N(CCc2c(C)[nH]c3ccc(C)cc23)Cc2cccs2)c1	HTR5A ag ctr 24.2 | MOR-DOR ag-2 inactive | HTR5A ag conf inactive
Cc1nc(-c2ccccc2)nc2n[nH]c(N)c12	none
O=C1c2ccccc2C(=O)N1CC1c2ccccc2CCN1C(=O)C1CCCCC1 (centres undefined)	none
CN1CCc2nc3sc(C(=O)C45CC6CC(CC(C6)C4)C5)c(N)c3cc2C1	none
